# The panel holds about 83,000 compounds, 20% with a hit somewhere; the sample as a whole holds those more often.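 Negative percent growth values reflect cell death: -40 means 40% of the cells present at the start died, and -100 means all died.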 Values without a mark were called inactive. The source made the active and inactive calls. How the source made its calls: active means growth percent below 10; inactive means the rest.
# System: HOP-92 NSCLC
# Assay: NCI-60 one-dose screen, 48 h (100 = growth as untreated, 0 = no growth, -100 = all killed)
# Settings: 10 µM unless noted
row,Compound,growth
1,O=C1NC(=O)C(=Cc2cn(Cc3cn(Cc4ccc(Cl)cc4Cl)nn3)c3ccccc23)C(=O)N1,92.6%
2,CN1CCN(Cc2ccc(C(=O)Nc3cncc(C#Cc4cnc(N)c5ccccc45)c3)cc2C(F)(F)F)CC1,45.2%
3,COc1ccc(C2C3=C(COC3=O)N(CCO)c3cc4c(cc32)OCCO4)cc1 (stereo not drawn),102%
4,O=C(Nc1ccc(I)cc1F)c1cc(Cl)ccc1O,-15.8% (active)
5,NCCOc1ccccc1/C=C1\c2ccccc2-c2ccc([N+](=O)[O-])cc21,-1.14% (active)
6,O=c1oc2ccc(I)cc2c(=O)n1-c1ccc(Cl)cc1F,-6.61% (active)
7,COc1cc(/C=C2\CN(C)C/C(=C\c3cc(CN4CCOCC4)c(O)c(OC)c3)C2=O)cc(CN2CCOCC2)c1O,93.2%
8,CCOC(=O)c1sc(-c2ccc(OS(=O)(=O)C[C@]34CCC(CC3=O)C4(C)C)c(C=O)c2)nc1C,38.4%
9,COc1ccc(/C=C2/SC(=O)N(CC(=O)N3CCN(c4cc5c(cc4F)c(=O)c(C(=O)O)cn5C4CC4)CC3)C2=O)cc1,113%
10,COc1ccc(C)c2sc(N(Cc3cccnc3)C(=O)c3ccc(C#N)cc3)nc12,-3.64% (active)
11,NC(=O)CSc1nc(-c2ccc(F)cc2)cc(-c2ccco2)n1,101%
12,CC(=O)c1ccc(Nc2nc(NCCO)nc(Nc3ccc(Cl)cc3)n2)cc1,86.4%
13,O=c1c2cc(F)cc(Cl)c2sc2c(Cl)nc3ccccc3c12,99.3%
14,O=Cc1cc2ccccc2nc1Nc1nccs1,81%
15,CC1=NCC2NC(=O)NC(C)=C12 (stereo not drawn),87.7%
16,COc1ccc(CCN2C(=O)CCSC2=S)cc1OC,87%
17,CCOC(=O)c1sc(-c2ccc(OS(=O)(=O)c3ccccc3[N+](=O)[O-])c(C=O)c2)nc1C,65.6%
18,Cc1cccc(NC(=O)c2sc3nc4c(cc3c2N)CCCC4)c1C,49.6%
19,COc1cc(C(=O)NN=C2c3ccccc3-c3ccccc32)cc(OC)c1OC,42.4%
20,Nc1ccc(-n2c(=O)oc3ccc(Cl)cc3c2=O)c(Cl)c1,-13.1% (active)

row,Compound,growth
1,O=C(Nc1ccc(-c2nc3cc4ccccc4cc3[nH]2)cc1)c1cccc(Br)c1,72.6%
2,CCOC(=O)CSc1c(-c2ccccc2)c2cc(Cl)ccc2[nH]c1=O,100%
3,O=C(NCc1ccco1)C1CN(c2ccc(Cl)cc2)N(c2ccc(Cl)cc2)C1=O (stereo not drawn),78.1%
4,O=C(Nc1ncc(Cc2cccc(C(F)(F)F)c2)s1)C1COc2ccccc2O1 (stereo not drawn),72.2%
5,COc1ccc(-n2c(C(O)c3ccccc3)nn(CN3CCOCC3)c2=S)cc1 (stereo not drawn),82.6%
6,Fc1ccc(Oc2ccc(Nc3ncnc4onc(-c5ccccc5)c34)cc2)cc1,88.8%
7,Cc1ccc(N=NC2C(=O)N(c3ccc(Cl)cc3)N(c3ccc(Cl)cc3)C2=O)cc1,101%
8,Nc1nc(Nc2cccc(F)c2)nc2ccccc12,-2.46% (active)
9,O=C(Nc1ccc(Br)cc1F)c1cc(F)ccc1O,-11.3% (active)
10,Nc1ccc(C2c3ccccc3Oc3ccccc32)cc1,93.4%
11,COc1ccc(/C=C/C(=O)c2ccc3cc(OC)c(OC)cc3c2)cc1OC,51.4%
12,CN(C)c1ccc(N=Cc2ccc(N3CCOCC3)cc2)cc1,100%
13,CC(=O)c1ccc(NC(=O)Nc2ccc(S(=O)(=O)Nc3ccc(Cl)nn3)cc2)cc1,106%
14,CCC(C)(C)C(=O)O[C@H]1C[C@@H](C)C=C2C=C[C@H](C)[C@H](CC[C@@H]3CC=CC(=O)O3)[C@H]21,75.3%
15,COC(=O)[C@H]1CCCN1C(=O)[C@H]1CCCN1C(=O)[C@H](Cc1c[nH]c2ccccc12)NC(=S)Nc1cc(C(F)(F)F)cc(C(F)(F)F)c1,88.8%
16,NCCOc1ncccc1/C=C1\c2ccccc2-c2ccc([N+](=O)[O-])cc21,-39.5% (active)
17,CC(C)C[C@H](C(=O)N[C@H](C(N)=O)C(C)C)N1CC=CCN(OCc2ccccc2)S1(=O)=O,82.9% [2.5 µM]
18,COc1ccc(N)c(-c2cc3c(c4c2[nH]c2ccc(OC)cc24)CCCC3)c1,72.2%
19,COc1ccc(-c2nc(-c3ccccn3)c(-c3ccccn3)n2CC(C)C)cc1OC1CCCC1,35.2%

# System: NCI-H522 lung
# Assay: as above
# Settings: 10 µM unless noted
row,Compound,growth
1,O=C1NC(=O)C(=Cc2cn(Cc3cn(Cc4ccc(Cl)cc4Cl)nn3)c3ccccc23)C(=O)N1,77.7%
2,CN1CCN(Cc2ccc(C(=O)Nc3cncc(C#Cc4cnc(N)c5ccccc45)c3)cc2C(F)(F)F)CC1,-54.3% (active)
3,COc1ccc(C2C3=C(COC3=O)N(CCO)c3cc4c(cc32)OCCO4)cc1 (stereo not drawn),58.2%
4,O=C(Nc1ccc(I)cc1F)c1cc(Cl)ccc1O,-17.1% (active)
5,NCCOc1ccccc1/C=C1\c2ccccc2-c2ccc([N+](=O)[O-])cc21,21.3%
6,O=c1oc2ccc(I)cc2c(=O)n1-c1ccc(Cl)cc1F,-17.1% (active)
7,CCOC(=O)c1sc(-c2ccc(OS(=O)(=O)C[C@]34CCC(CC3=O)C4(C)C)c(C=O)c2)nc1C,1.5% (active)
8,COc1ccc(/C=C2/SC(=O)N(CC(=O)N3CCN(c4cc5c(cc4F)c(=O)c(C(=O)O)cn5C4CC4)CC3)C2=O)cc1,87.1%
9,COc1ccc(C)c2sc(N(Cc3cccnc3)C(=O)c3ccc(C#N)cc3)nc12,-22.2% (active)
10,NC(=O)CSc1nc(-c2ccc(F)cc2)cc(-c2ccco2)n1,94.5%
11,CC(=O)c1ccc(Nc2nc(NCCO)nc(Nc3ccc(Cl)cc3)n2)cc1,81.2%
12,O=Cc1cc2ccccc2nc1Nc1nccs1,83.1%
13,CC1=NCC2NC(=O)NC(C)=C12 (stereo not drawn),96.5%
14,COc1ccc(CCN2C(=O)CCSC2=S)cc1OC,48.3%
15,CCOC(=O)c1sc(-c2ccc(OS(=O)(=O)c3ccccc3[N+](=O)[O-])c(C=O)c2)nc1C,18.8%
16,Cc1cccc(NC(=O)c2sc3nc4c(cc3c2N)CCCC4)c1C,-6.44% (active)
17,COc1cc(C(=O)NN=C2c3ccccc3-c3ccccc32)cc(OC)c1OC,15%

row,Compound,growth
1,Nc1ccc(-n2c(=O)oc3ccc(Cl)cc3c2=O)c(Cl)c1,-20.1% (active)
2,O=C(Nc1ccc(-c2nc3cc4ccccc4cc3[nH]2)cc1)c1cccc(Br)c1,16.3%
3,CCOC(=O)CSc1c(-c2ccccc2)c2cc(Cl)ccc2[nH]c1=O,91.2%
4,O=C(NCc1ccco1)C1CN(c2ccc(Cl)cc2)N(c2ccc(Cl)cc2)C1=O (stereo not drawn),39.3%
5,O=C(Nc1ncc(Cc2cccc(C(F)(F)F)c2)s1)C1COc2ccccc2O1 (stereo not drawn),67.8%
6,COc1ccc(-n2c(C(O)c3ccccc3)nn(CN3CCOCC3)c2=S)cc1 (stereo not drawn),89.9%
7,Fc1ccc(Oc2ccc(Nc3ncnc4onc(-c5ccccc5)c34)cc2)cc1,90.5%
8,Cc1ccc(N=NC2C(=O)N(c3ccc(Cl)cc3)N(c3ccc(Cl)cc3)C2=O)cc1,85.1%
9,Nc1nc(Nc2cccc(F)c2)nc2ccccc12,51.5%
10,O=C(Nc1ccc(Br)cc1F)c1cc(F)ccc1O,-1.14% (active)
11,CN(C)c1ccc(N=Cc2ccc(N3CCOCC3)cc2)cc1,42.4%
12,CCC(C)(C)C(=O)O[C@H]1C[C@@H](C)C=C2C=C[C@H](C)[C@H](CC[C@@H]3CC=CC(=O)O3)[C@H]21,39.4%
13,COC(=O)[C@H]1CCCN1C(=O)[C@H]1CCCN1C(=O)[C@H](Cc1c[nH]c2ccccc12)NC(=S)Nc1cc(C(F)(F)F)cc(C(F)(F)F)c1,68.6%
14,NCCOc1ncccc1/C=C1\c2ccccc2-c2ccc([N+](=O)[O-])cc21,-20% (active)
15,CC(C)C[C@H](C(=O)N[C@H](C(N)=O)C(C)C)N1CC=CCN(OCc2ccccc2)S1(=O)=O,86.4% [2.5 µM]
16,COc1ccc(N)c(-c2cc3c(c4c2[nH]c2ccc(OC)cc24)CCCC3)c1,57.1%
17,COc1ccc(-c2nc(-c3ccccn3)c(-c3ccccn3)n2CC(C)C)cc1OC1CCCC1,20.8%

# Reference: PubChem BioAssay (NCI)
